This note sets out measurements from publication PMC12136788.

Residue numbers refer to the chain shown, from its start. Whole data set: some 5,800 sequences, median “enrichment r” near 0.54, cut for the highest 2% near 16. Many of the other results were omitted from the sample, so the highest values are more common in it than they were.

The labels stand for the following.
B1: ENSG00000115216:stop:overlap|stop_codon|ENSG00000115216|stop_codon|NA|stop_codon (ssRNA)
RNA: GGGAGUUCUACAGUCCGACGAUCACAAGUUCAAUUUUGCCAGGAACAGUACCCUCAACUCAGCCGCUGUCACCGUCUCCUCUUAGAGCUCACUCGGGCCAGGCCCUGAUCUGCGCUGUGGCUGUCCCUGGACGUGCUGCAGCCCAACAGAGGAUUGAGCAUCA
B2: chr11:13729208:13729309:+|3pUTR|ENSG00000197601|unk|FALSE|unique (ssRNA)
RNA: GGGAGUUCUACAGUCCGACGAUCAAAGUUGGUAGAUAUUUGAUUCUUCAUUUUUUGUUUUUUUCAUUAGUUGAAGUGGGUUUUAGUUUUGUUUAAAAUUAUAACCAGCGUAUUUUCACAUCAUUCUGUAAGUUAAAUGAUAUCCAACAGAGGAUUGAGCAUCA
B3: chr17:48622902:48623135:-|CDS|ENSG00000170689|control|control|control (ssRNA)
RNA: GGGAGUUCUACAGUCCGACGAUCUACCAGACGCUGGAGCUAGAGAAGGAGUUUCUGUUCAAUAUGUACCUCACCAGGGACCGUAGGCACGAAGUGGCCAGACUCCUCAAUCUGAGUGAGAGACAAGUCAAAAUCUGGUUUCAGCAACAGAGGAUUGAGCAUCA
B4: chr13:99866285:99866388:+|CDS|ENSG00000125246|unk|FALSE|unique (ssRNA)
RNA: GGGAGUUCUACAGUCCGACGAUCUAUUCUCUACGCCCGGCAAAAGAUUGUUGUCAUAGCGAAAGCCUUUGGUCUCCAAGCCAUAGAUCUGGUGUACAUUGACUUUCGAGAUGGAGCUGGGCUGCUUAGACAGUCACGAGAAGGCAACAGAGGAUUGAGCAUCA
B5: ENSG00000198589:be:win_1301|CDS|ENSG00000198589|bound_else_gene|NA|bound_elsewhere_windowed (ssRNA)
RNA: GGGAGUUCUACAGUCCGACGAUCCAUCUCCUAAGGACAACCCUUCAAUUUUUGUUCAUUCACCACAUGCACUCAUGCUCCAGGAUGUAAAGGCAGUUUUAACACAUUCCAUCCAAAGUGCAAUGCAUUCAAUUGGAGGAGUACCAACAGAGGAUUGAGCAUCA
B6: chr15:59095394:59095499:+|3pUTR|ENSG00000157450|unk|FALSE|unique (ssRNA)
RNA: GGGAGUUCUACAGUCCGACGAUCUAAAUACCAUCCUUAAUACUGGGAACAGAAUACAACCCAUAUAAAUCAGAUGCAGGUGGUAGUCACAUCACCAGAGUGAUCAGUAUAAAUUUUCUUGGUGUAUCCUUUUCCUUUCAACACCAACAGAGGAUUGAGCAUCA
B7: chr1:193029531:193029688:-|CDS|ENSG00000116750|unk|FALSE|unique (ssRNA)
RNA: GGGAGUUCUACAGUCCGACGAUCUUGAUAUCUUCACUUUUAUAUUUUAUAGGUAAUUAAUAAUGCUUGUGCUACUCAAGCCAUAGUGAGUGUGUUACUGAACUGUACCCACCAGGAUGUCCAUUUAGGCGAGACAUUAUCAGACAACAGAGGAUUGAGCAUCA
B8: chrX:115010634:115010735:-|CDS|ENSG00000123496|msi1|FALSE|unique (ssRNA)
RNA: GGGAGUUCUACAGUCCGACGAUCUGGAUCAUCAGAGAACAAGCCUAUCAGAUCCAGUUAUUUCACUUUUCAGCUUCAAAAUAUAGGUGAUGUAAACCAACAAACAACUUCAAAUUCAUUGUUUCUAGUUUAGGCCAUUUACAACAACAGAGGAUUGAGCAUCA
B9: chr1:193029531:193029688:-|CDS|ENSG00000116750|unk|total|mutant (ssRNA)
RNA: B7 RNA with U49C, A50C, U83C, A84C, U125C, A126C
B10: chr7:30424526:30425710:-|three_prime_utr|ENSG00000106100|control|control|control (ssRNA)
RNA: GGGAGUUCUACAGUCCGACGAUCAAACUCCCUAAGUACCCGCUACAAUUCUGCAGAAAAAGAAUGUGUCUUGCGAGCUGUUGUAGUUACAGUAAAUACACUGUGAAGAGACUUUAUUGCCUAUUAUAAUUAUUUUUAUCUGAACAACAGAGGAUUGAGCAUCA
B11: chr9:137457406:137457901:-|CDS|ENSG00000165802|control|control|control (ssRNA)
RNA: GGGAGUUCUACAGUCCGACGAUCCGCCUGUCCCUCGUCUCCAACGGCUGCUACGAGGGCAGCCUCUCAGAGGAGCCCAGCAUUAGGAAGCCCGCAGGCGAGGGCCCUCAGCCUCGAGUGUACACCAUCUCUGGGGAGCCUGCCCAACAGAGGAUUGAGCAUCA
B12: chr10:62095068:62095169:+|3pUTR|ENSG00000150347|msi1|total|mutant (ssRNA)
RNA: GGGAGUUCUACAGUCCGACGAUCCCAUUUGCUUCAAUUAAUUAUUUACCUUCCUGUGGAAUAAUAUAUAUAUAUAUAUUUAACCGAACCACCGACCGACCCGCCGAAUUCCGAUUAUAAAUGUGUGAGUGCAGAUUAUCCUGCCAACAGAGGAUUGAGCAUCA
B13: ENSG00000070961:be:win_4451|3pUTR|ENSG00000070961|bound_else_gene|NA|bound_elsewhere_windowed (ssRNA)
RNA: GGGAGUUCUACAGUCCGACGAUCGUUUUGAAGCAACUGUUUAAUUUUUAAAAUUUUUGAAAACUUGCUAAUAACCUUUUGUUCAGAAUUUAGUAGAUUGUUUAAUGCAGGACAUCAACUACAUAAUGAAAGAUGCUUGAAAUGCAACAGAGGAUUGAGCAUCA
B14: chr9:21239001:21239365:-|three_prime_utr|ENSG00000228083|control|control|control (ssRNA)
RNA: GGGAGUUCUACAGUCCGACGAUCCAAAAUUUUCAAAUGUUUUCAGGAGUGUAAAGAAGCAUCAUGUAUACCUGUGCAGGCACUAGUCCUUUACAGAUGACCAUGCUGAUGUCUCCUUUCAUCUAUUUAUUUAAAUAUUUAUUUCAACAGAGGAUUGAGCAUCA
B15: chr2:224511460:224511569:-|CDS|ENSG00000036257|unk|total|mutant (ssRNA)
RNA: GGGAGUUCUACAGUCCGACGAUCGAAAGCCAGAAAUUUUCCGCAGAAAACCGUGCUUCAGUAUAUAUAAAGAAAGCCGAAGCCCGAAUUAAUGAAGAAACCGAACGAGUGAUGCACUGCCUUGACAAAUCAACGGAAGAACCACAACAGAGGAUUGAGCAUCA
B16: chr6:89631235:89631336:+|3pUTR|ENSG00000135299|msi1|FALSE|unique (ssRNA)
RNA: GGGAGUUCUACAGUCCGACGAUCUGAAGUUUGAAAGCUCAGAUUAAGCAAGCCAUGCCAAGAAACUGGACGAUGUGUAAGCCUAGACUCUAAAAUUCAAGAUGUGUGAAAUAAUAUAAGUCAAAAGCAAGAAAAACGUAAUCCCAACAGAGGAUUGAGCAUCA
B17: chr7:127374855:127374969:-|CDS|ENSG00000048405|unk|total|mutant (ssRNA)
RNA: GGGAGUUCUACAGUCCGACGAUCCCCCGAAGCCAUAUAUCCAAGUGUGGACAAACGAGAAUAUAUUAUUAAGCCCGAACCCACCGAAACUAAUCAAAAUGCAGUAUUUCAAUAUAUUUCGAGGACUGAUAAUCCUAUUGAAGUCAACAGAGGAUUGAGCAUCA
B18: chr2:224511460:224511569:-|CDS|ENSG00000036257|unk|FALSE|bound_elsewhere (ssRNA)
RNA: B15 RNA with C40U, C41A, C50U, C51A, C76U, C77A, C83U, C84A, C100U, C101A
B19: chr10:62095068:62095169:+|3pUTR|ENSG00000150347|msi1|FALSE|unique (ssRNA)
RNA: GGGAGUUCUACAGUCCGACGAUCCCAUUUGCUUCAAUUAAUUAUUUACCUUCCUGUGGAAUAAUAUAUAUAUAUAUAUUUAAUAGAACCAUAGAUAGACUAGUAGAAUUUAGAUUAUAAAUGUGUGAGUGCAGAUUAUCCUGCCAACAGAGGAUUGAGCAUCA
B20: chr14:44928120:44928223:-|3pUTR|ENSG00000179454|unk|total|mutant (ssRNA)
RNA: GGGAGUUCUACAGUCCGACGAUCCCGUACAGCAGGCCUCCCAGUGCUGAUGUAAAUAUUUGAGCAGUGUUCCGUACCAUUCUCCGUGCAUAUUAAUUUUUUUAUAUAUCCUUAUAAUUUCCGUUUUUUAAGAUCUUUGCUUUUCAACAGAGGAUUGAGCAUCA
B21: chr14:44928120:44928223:-|3pUTR|ENSG00000179454|unk|FALSE|unique (ssRNA)
RNA: B20 RNA with C24U, C25A, C71U, C72A, C83U, C84A, C120U, C121A
B22: ENSG00000039319:stop:overlap|stop_codon|ENSG00000039319|stop_codon|NA|stop_codon (ssRNA)
RNA: GGGAGUUCUACAGUCCGACGAUCCCAACUCUAGUUUACCAUUAGAAAUAGAAUUAGUGUUUUUCAUUAUAGAACAUCUUUUUUAGUGAAAGAAUGUGCCAUAUUACAUAUUGCAACCUAAUUUGUUAAAACUAACUCCAGCACCAACAGAGGAUUGAGCAUCA
B23: chr7:127374855:127374969:-|CDS|ENSG00000048405|unk|FALSE|unique (ssRNA)
RNA: B17 RNA with C26U, C27A, C74U, C75A, C83U, C84A

In this test the target is MSI1 full-length (mouse, UniProt Q61474 1-362). Nature of the test: nsRBNS (natural sequence RNA bind-n-seq); RBNS binding buffer (assumed for nsRBNS): 25 mM Tris pH 7.5, 150 mM KCl, 3 mM MgCl2, 0.01% Triton X-100, 500 ug/ml BSA, 20 U/ml SUPERase-In, 4 C; UNK is unkempt and MSI1 is Musashi-1; names of the RNAs are library labels; protein concentration not given here; high values mean tight binding.
Sequence of MSI1 full-length (Q61474 whole entry): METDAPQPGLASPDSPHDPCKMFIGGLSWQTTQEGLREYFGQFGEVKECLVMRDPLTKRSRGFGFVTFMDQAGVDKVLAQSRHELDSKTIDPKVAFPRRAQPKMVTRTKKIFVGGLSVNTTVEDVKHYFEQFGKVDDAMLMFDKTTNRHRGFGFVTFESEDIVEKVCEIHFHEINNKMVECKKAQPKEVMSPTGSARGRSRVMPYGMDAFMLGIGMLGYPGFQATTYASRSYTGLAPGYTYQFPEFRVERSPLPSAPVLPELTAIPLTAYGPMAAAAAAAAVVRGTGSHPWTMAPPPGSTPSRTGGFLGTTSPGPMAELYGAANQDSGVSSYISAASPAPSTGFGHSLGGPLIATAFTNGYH
Molecule B1 returned a binding signal of 0.763 enrichment R.

In turn, B2 had a binding signal of 1.97 enrichment R.

Take B3: the binding signal amounted to 0.411 enrichment R.

Molecule B4 yielded a binding signal of 0.39 enrichment R.

With B5, the binding signal is 0.284 enrichment R.

Molecule B6 came in with a binding signal of 0.744 enrichment R.

Turning to B7, the binding signal is 30 enrichment R.

In the case of B8, the binding signal is 1.74 enrichment R.

For B9, the binding signal was 1.15 enrichment R.

In turn, B10 had a binding signal of 3.46 enrichment R.

For the molecule B11, the binding signal is 0.4 enrichment R.

For B12, the binding signal is 9.42 enrichment R.

Take B13: the binding signal worked out at 0.619 enrichment R.

Take B14: the binding signal came to 0.493 enrichment R.

B15 displayed a binding signal of 0.432 enrichment R.

The molecule B16 displayed a binding signal of 0.258 enrichment R.

Consider B17, for which the binding signal is 0.508 enrichment R.

As to B18, the binding signal came out at 36.5 enrichment R.

B19 had a binding signal of 21.1 enrichment R.

As to B20, the binding signal was determined as 8.16 enrichment R.

Consider B21, for which the binding signal amounted to 35.6 enrichment R.

As for B22, the binding signal stood at 0.848 enrichment R.

The molecule B23 gave a binding signal of 28.2 enrichment R.
